The source of these data is PubChem BioAssay AID588651 (The Scripps Research Institute Molecular Screening Center, 2011).

Active and inactive are the calls of the source. No stated cut-off is given here; in the data, active means inhibition above about 65%; inactive means the rest.

This assay relates to Fam108b. The assay is described as follows: Fam108b inhibition by ABPP, late-stage follow-up, biochemical, gel-based ABPP, recombinant soluble Fam108b, HTS hits, complex proteome (AID 588651).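 Further: Fam108b spiked into mouse brain membrane proteome.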 The note with it: FP-rhodamine labeling in proteome, at 20 µM, hits give high values.
For the compound `COc1ccc(C=NNC(=O)c2ccc(O)cc2)cc1CN1CCCc2ccccc21`, the inhibition – broadly, the drop in the measured response relative to a control, in per cent – was 40% (inactive).
For `Oc1ccc(C2Nc3cccc4cccc(c34)N2)c(O)c1`, the inhibition was 0% (inactive).
The result for `Cn1c(O)c(C=NNC(=O)c2cc3ccccc3cc2O)c2ccccc21` reads 35% (inactive); that for `N=c1oc2cc(O)ccc2cc1C(=O)Nc1ccc(Br)cc1`, 0% (inactive).
The result for `Cc1cc(NN=Cc2c(O)ccc3ccccc23)nc(-c2ccccc2O)n1` reads 85% (active).
As to `Brc1csc(C=NNc2nc3ccccc3s2)c1`, the inhibition is 0% (inactive).
The result for `O=c1oc(-c2ccccc2Cl)nc2ccsc12` reads 95% (active); that for `COc1ccc(/C=C2\SC(=S)N(CC(=O)OCC(=O)Nc3cc(Cl)cc(Cl)c3)C2=O)cc1`, 0% (inactive).
In the case of `O=C(Nc1ccc2[nH]c(=S)sc2c1)Nc1ccccc1F`, the inhibition is 20% (inactive).
In the case of `O=C(O)c1ccc(S(=O)(=O)/N=C2\C=C(Nc3ccccc3F)C(=O)c3ccccc32)cc1`, the inhibition is 0% (inactive).
The result for `COc1ccc(NC(=S)Nc2ccc3nsnc3c2)cc1` reads 0% (inactive); that for `O=C(NC1CCCCC1)c1sc(=S)n2c1[nH]c(=O)c1ccccc12`, 0% (inactive); that for `Cc1ccc2nc(CSc3nc(C)ccc3C#N)[nH]c2c1`, 50% (inactive).
Consider `O=C(Nc1ccc(-c2csc(Nc3ccccc3)n2)cc1)c1cc([N+](=O)[O-])cc(C(F)(F)F)c1`, for which the inhibition was 60% (inactive).
The result for `CC1CCCCN1S(=O)(=O)c1ccc(C(=O)Nc2ccccc2-c2nc3ccccc3[nH]2)cc1` (centres undefined) reads 50% (inactive); that for `COc1cc(-c2nc(-c3ccc4c(c3)-c3ccccc3S4(=O)=O)c(-c3ccccc3)[nH]2)cc(OC)c1O`, 40% (inactive); that for `Oc1ccccc1C1Nc2cccc3cccc(c23)N1`, 0% (inactive).
Under `Oc1ccc(C=NNc2ccnc3cc(Cl)ccc23)cc1O` stands 65% (active).
Under `O=C(O)CCCNc1cc(N2CCN(C(=O)c3ccco3)CC2)c2noc3c2c1C(=O)c1ccccc1-3` stands 40% (inactive).
Regarding `O=C1C(Cl)=C(N2CCC(C(=O)O)CC2)C(=O)c2ccccc21`, the inhibition was 0% (inactive).
Under `Oc1cccc2cc3cccc(O)c3c(O)c12` stands 85% (active); under `O=S(=O)(c1cc(O)ccc1O)c1cccc2c(S(=O)(=O)c3cc(O)ccc3O)cccc12`, 10% (inactive); under `Cc1cc(Nc2ccc(Cl)cc2)nc(NCc2ccccc2)n1`, 0% (inactive).
Consider `O=C(Nc1cccc(C(F)(F)F)c1)Nc1ccc(N2CCCC2)c(S(=O)(=O)Nc2ccccc2Cl)c1`, for which the inhibition was 98% (active).
`CSC[C@@H]1NC(=S)N(c2ccc(C)cc2)C1=O`: the inhibition was 0% (inactive).
Under `O=c1oc(-c2ccccc2F)nc2scc(-c3ccccc3)c12` stands 98% (active); under `O=C(O)C1Nc2ccc(Br)cc2C2C=CCC12` (centres undefined), 0% (inactive); under `O=C(NCC1CC1)c1ccc(Nc2nc3ccc(Br)cc3[nH]2)cc1`, 0% (inactive).
Consider `O=C1C(SCCO)=C(SCCO)C(=O)c2ccccc21`, for which the inhibition was 50% (inactive).
`Cc1ccc(C)c(-n2c3nc(=O)[nH]c(=O)c-3cc3cc([N+](=O)[O-])ccc32)c1`: the inhibition is 0% (inactive).
Under `O=C1NC(=S)/C(=C\c2ccc(-c3ccccc3Cl)o2)S1` stands 0% (inactive); under `COc1ccc(/C=C/C(=O)OCC(=O)Nc2cccc(Oc3ccccc3)c2)c(OC)c1`, 30% (inactive).
The result for `CCn1nc([N+](=O)[O-])c(C(C#N)c2nc3cc(C(F)(F)F)ccc3s2)c(Cl)c1=O` (centres undefined) reads 0% (inactive); that for `Cc1ccc(S(=O)(=O)Nc2ccccc2C(=O)Nc2nc(-c3ccc(F)cc3)cs2)cc1`, 40% (inactive).
